Sampled rows, rich in hits. Any-hit rate of the full collection: about 27%.
CYP2C9 inh = blocks human cytochrome P450 2C9; inhibition, % at 5 µM; CYP2C9 Supersomes, luciferin-H conversion, luminescence; hit rate 20% among 96,000; AID 777;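 active = blocking of liver enzyme CYP2C9 beyond about 50% at 5 µM, limit read from the data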
CYP2C19 activ = increases human CYP2C19 enzyme activity. P33261. recombinant CYP2C19, luciferin-H EGE luminescence; active compounds read high; 0 = fully inhibited enzyme, 1 = untreated enzyme. activation factor at 5 µM. 96,000 tested, under 10 active. AID 1025;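 active = activation factor of at least 2 at 5 µM in the primary screen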;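 note: 0 = wells with 2.5 mM tranylcypromine and 1 = vehicle-only wells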
Cav3 T inh = inhibitors of human Cav3.2 T-type calcium channel; O95180; Cav3.2-expressing cells, Fluo-4 calcium fluorescence FDSS; active compounds read low; B-score at 10 µM; hit rate 4% among 100,000; AID 449739;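 active = single-dose well whose peak fluorescence ratio is a statistical outlier from its plate by either plate-standardised score or position-corrected B-score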
CYP2C9 activ = increases human cytochrome P450 2C9 activity | recombinant CYP2C9, luciferin-H conversion, luminescence; active compounds read high; factor 1 = untreated enzyme, 0 = blocked | activation factor at 5 µM | hit rate 1.4% among 96,000 | AID 1024;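 active = activation factor of 2 or more for CYP2C9 at a 5 µM dose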;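 note: 0 = sulfaphenazole-blocked wells and 1 = vehicle-only wells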
CYP2C19 inhib = inhibitors of human CYP2C19; CYP2C19 Supersomes, luciferin-H EGE luminescence, 30 min; hit rate 21% among 96,000; inhibition, % at 5 µM; P33261;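 active = CYP2C19 inhibition above a set limit at 5 µM in the primary screen, cut at about 50% in these data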;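 note: plate controls were negative control wells for no effect and 2.5 mM tranylcypromine positive control for full effect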
Active calls of the source: *; nt = not tested or not shown.

SMILES | CYP2C9 inh | CYP2C19 activ | Cav3 T inh | CYP2C9 activ | CYP2C19 inhib
COc1cc2[nH]c(=O)c(C(=O)NCCCN3CCCCC3)c(O)c2cc1OC | 28.4 | 0.5 | 1.27 | 0.7 | 52.4*
COc1ccc(C)cc1S(=O)(=O)Nc1cccc(Cl)c1 | 47.5 | 0.6 | -3.14 | 0.5 | 38.7
CN1CCN(CCC(=O)Nc2ccccc2Cl)CC1 | nt | nt | -0.512 | nt | nt
COc1ccccc1CNC(=O)CCn1c(=O)oc2ccccc21 | -43.3 | 0.3 | 0.802 | 1.4 | 71.9*
CCOC(=O)C1=C(C)Nc2ncnn2C1c1ccc(N(C)C)cc1 (centres undefined) | 38.2 | 0.6 | 0.465 | 0.6 | 41.3
Cc1ccccc1OCCCC(=O)Nc1nccs1 | 35.6 | 0.2 | -0.661 | 0.6 | 80.5*
C/C(N)=C(/C#N)C(=O)COC(=O)CCSc1ccccc1 | 36.4 | 0.3 | nt | 0.6 | 68.2*
CCn1nnnc1SCC(=O)c1ccc(C)cc1 | nt | nt | 1.29 | nt | nt
Cc1cc2cc(CN(Cc3ccc4c(c3)OCO4)Cc3nnnn3C3CCCC3)c(=O)[nH]c2cc1C | -0.2 | 0.9 | -0.692 | 1 | 5.2
C=CCn1c(SCC(=O)c2ccc(CNC(C)=O)o2)nc2scc(C3CC3)c2c1=O | 72.8* | 0.4 | 0.684 | 0.3 | 57.3*
CC(=O)Nc1ccc(N2CCN(C(=O)c3cccs3)CC2)cc1 | 1.6 | 0.9 | nt | 1 | 6.5
O=C(NCCOC(=O)C1COc2ccccc2O1)C1COc2ccccc2O1 (centres undefined) | 69.4* | 0.1 | -0.043 | 0.3 | 88.4*
CCOC(=O)c1ccc(NC(=O)CN(C)S(=O)(=O)c2ccc(OC)cc2)cc1 | -63.7 | 0.9 | 0.343 | 1.6 | 7.2
O=C(CSc1nnc(-c2cccs2)n1CC1CCCO1)c1cc2ccccc2o1 (centres undefined) | 32.3 | 0.8 | nt | 0.7 | 19.2
c1ccc(CSc2ncn(-c3ccccc3)n2)cc1 | 79.3* | 0.1 | -1.73 | 0.2 | 85.3*
O=C(CN1C(=O)NC2(CCCCCC2)C1=O)N1CCN(S(=O)(=O)c2ccc(Cl)cc2)CC1 | 10.5 | 0.9 | 0.121 | 0.9 | 7.8
N#CCCN(Cc1cccnc1)C(=O)Nc1ccccc1 | 0.7 | 0.7 | 0.0739 | 1 | 31.4
Cc1c(C(=O)NCc2ccco2)oc2ccc(S(=O)(=O)N3CCC4(CC3)OCCO4)cc12 | 40.0 | 0.9 | 1.33 | 0.6 | 13.7
CSc1nc2ccc(NC(=O)CSc3nnc(N)s3)cc2s1 | 70.7* | 1 | 0.0286 | 0.3 | 1.6
Cc1nc2ccccn2c1C(=O)Nc1ccc2c(c1)OCCO2 | nt | nt | 0.382 | nt | nt
O=C(CSc1ncn(-c2ccccc2)n1)c1cccs1 | 71.0* | 0.1 | -0.483 | 0.3 | 94.0*
O=C(Nc1nn(Cc2ccc(Cl)cc2)cc1Br)c1ccc(COc2ccccc2Cl)o1 | 85.9* | 0.2 | -6.24* | 0.1 | 81.2*
CCS(=O)(=O)NCc1ccc2[nH]c3c(c2c1)CCCC3 | 73.8* | 0.6 | -0.412 | 0.3 | 38.2
Cc1nnc(NC(=O)c2oc3c(ccc4ccccc43)c2C)s1 | -1.4 | 0.8 | -0.656 | 1 | 22.4
COCCn1c(C)cc(C(=O)CSc2nc3ccccc3o2)c1C | 3.1 | 0.7 | -0.231 | 1 | 28.8
SMILES | CYP2C9 inh | CYP2C19 activ | Cav3 T inh | CYP2C9 activ | CYP2C19 inhib
O=C(CCSc1ccccc1)Nc1nccs1 | 36.8 | 0.4 | -0.975 | 0.6 | 62.5*
Cc1cc(NC(=O)CSc2nc3ccccc3[nH]2)no1 | -3.0 | 0.8 | -0.0684 | 1 | 18.3
Cc1ccc(S(=O)(=O)N2CN(Cc3ccco3)c3nc4ccccc4nc32)cc1C | 83.5* | 0.3 | -2.17 | 0.2 | 67.9*
CC1=CC(C)(C)N(S(=O)(=O)c2ccc(C)cc2)c2ccccc21 | 61.6* | 0.6 | -3.92 | 0.4 | 44.0
CCCCCOCC1CC(C/C(C)=N/Nc2nc(-c3ccccc3)cs2)C(=O)O1 (centres undefined) | 36.9 | 0.7 | -0.41 | 0.6 | 28.1
O=C(NCc1cccc(C(F)(F)F)c1)C1CCCN(c2ncccn2)C1 (centres undefined) | 1.5 | 0.5 | 0.0973 | 1 | 46.3
O=C(O)C[C@H]1c2cc(F)ccc2S(=O)(=O)N1C1CCN(Cc2ccccc2)CC1 | nt | nt | 1.05 | nt | nt
O=C(COc1ccc(Cl)cc1Cl)NC(=O)N1CCOCC1 | -12.9 | 0.5 | -0.0826 | 1.1 | 52.0*
O=C1CC2(CCCCCC2)Oc2ccccc21 | nt | nt | 0.831 | nt | nt
O=C(O)c1cc2c([nH]c1=O)CCCC2 | -20.9 | 1.2 | -0.38 | 1.2 | -19.2
O=C(c1ccco1)N1CCN(C(=O)c2cccs2)CC1 | 21.2 | 0.5 | -1.29 | 0.8 | 51.9*
COc1ccccc1NC(=S)NC(=O)CCCOc1ccc(Cl)cc1Cl | 34.0 | 0.9 | -0.649 | 0.7 | 13.0
Cc1ccc(Cl)cc1N1CCN(C(=O)c2cn(C)c(=O)c3c2c2ccccc2n3C)CC1 | 96.4* | 0.1 | -1.3 | 0 | 86.0*
CC(=O)N1N=C(c2ccncc2)OC12CCCC2 | 3.0 | 0.5 | -0.186 | 1 | 47.5
Cc1ccc(C(C)C)c(OCCNC(=O)c2cncc(Br)c2)c1 | 63.1* | 0.3 | -4.91* | 0.4 | 71.8*
CC(=O)N1CCN(c2ccc(NCc3ccc(C)s3)cc2)CC1 | 33.2 | 0.8 | 0.403 | 0.7 | 22.4
Cc1noc(/C=C/c2ccco2)c1S(=O)(=O)N1CCC(C(=O)NCc2ccco2)CC1 | 21.4 | 1 | -0.247 | 0.8 | 3.7
O=C(O)c1cccc(NC(=O)C23CC4CC(C2)CC(n2cnc(Cl)n2)(C4)C3)c1 | 70.9* | 0.4 | 0.0421 | 0.3 | 61.7*
CCCCN(C)C(=O)c1sc2ncn(CC)c(=O)c2c1C | -4.4 | 1.2 | -0.117 | 1 | -19.6
COc1cccc(C(C(=O)Nc2ccc(F)cc2)N(C(=O)Cn2nnc3ccccc32)C2CC2)c1 (centres undefined) | 37.4 | 0.6 | -0.975 | 0.6 | 44.5
CCc1nnc(NC(=O)CSc2nc3ccccc3s2)s1 | 57.5* | 0.8 | -2.91 | 0.4 | 19.0
CCOC(=O)Cn1c(=N)n(Cc2ccccc2F)c2ccccc21 | 19.1 | 0.8 | 0.241 | 0.8 | 19.4
CCCCn1c(SCc2nc3ccccc3s2)nc2cc(S(N)(=O)=O)ccc21 | 72.7* | 0.8 | -1.85 | 0.3 | 16.9
COc1ccc(C(=O)CSc2nn3c(=O)c(C(C)(C)C)nnc3s2)cc1 | 26.7 | 0.9 | -1.26 | 0.7 | 13.8
O=C(NCc1cccnc1)c1noc2c1CCCC2 | -7.5 | 0.3 | -0.00968 | 1.1 | 66.8*
SMILES | CYP2C9 inh | CYP2C19 activ | Cav3 T inh | CYP2C9 activ | CYP2C19 inhib
CC1(C)NC(=O)N(CCOc2ccc3c(c2)CCC3)C1=O | 21.0 | 0.3 | 0.292 | 0.8 | 72.4*
c1ccc2c(-c3nc(C4CCCCC4)no3)cc(-c3ccncc3)nc2c1 | 80.4* | 0.4 | 0.00413 | 0.2 | 57.4*
CCOc1ccc(C2C(C(=O)c3cccs3)=C(O)C(=O)N2CCCn2ccnc2)cc1 (centres undefined) | 73.4* | 0.8 | nt | 0.3 | 15.9
Oc1ccc(Br)cc1/C=N/N1CCN(Cc2ccccc2)CC1 | -10.3 | 1 | -1.4 | 1.1 | 2.2
Cc1onc(-c2c(F)cccc2Cl)c1C(=O)N1CCCc2ccccc21 | 25.7 | 0.3 | -0.765 | 0.7 | 66.4*
COC(=O)c1nn2c(C(F)(F)F)cc(-c3ccc(Br)o3)nc2c1Br | 21.5 | 0.9 | -0.228 | 0.8 | 5.4

Bioassay records (PubChem BioAssay)
